# Assay results published in PubChem BioAssay (NCATS).
# Records with an inconclusive call do not appear. Active and inactive are the calls of the source. Calls come from the whole dose curve; as a rule, active = well fitted curve in the direction sought with a large enough effect; inconclusive = small, poorly fitted or top-dose-only effect, or another doubt; inactive = no such curve, though single readings can be large; an effect the other way counts as inactive or inconclusive.
# Legend:
# [1] = Quantitative High-Throughput drug screen in 47 multiple myeloma cell lines against the NCATS MIPE library collection: Karpas417_ECACC cell viability assay (AID 1918961); conditions: Karpas417 myeloma viability, CellTiter-Glo ATP luminescence, 48 h; viability (% of DMSO): at 45.8 µM (top of the series)
# In short: (§1)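 CellTiter-Glo ATP luminescence gave viability after 48 h compound treatment at 37C of 500 multiple myeloma cells per well. Normalisation used DMSO-only wells as 100% and media-only wells as 0% viability; primary qHTS of approved and investigational drugs.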
# [2] = Quantitative High-Throughput drug screen in 47 multiple myeloma cell lines against the NCATS MIPE library collection: JIM3_ECACC cell viability assay (AID 1918963; note: nearly all actives have a fitted effect of over 35% in size)
# In short: (§2)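 Myeloma cells (500 per well) were exposed to MIPE 4.0 compounds by pin transfer and incubated 48 hours at 37C, 5% CO2. Viability was read as ATP by CellTiter-Glo luminescence, normalised to DMSO (100%) and media-only (0%) wells.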
# [3] = Quantitative High-Throughput drug screen in 47 multiple myeloma cell lines against the NCATS MIPE library collection: JIM1_ECACC cell viability assay (AID 1918964)
# In short: as §1
# [4] = Quantitative High-Throughput drug screen in 47 multiple myeloma cell lines against the NCATS MIPE library collection: INA6_PLB cell viability assay (AID 1918965; note: nearly all actives have a fitted effect of over 55% in size)
# In short: as §1
# [5] = Quantitative High-Throughput drug screen in 47 multiple myeloma cell lines against the NCATS MIPE library collection: H1112_PLB cell viability assay (AID 1918967; note: nearly all actives have a fitted effect of over 30% in size)
# In short: as §1
# [6] = Quantitative High-Throughput drug screen in 47 multiple myeloma cell lines against the NCATS MIPE library collection: Karpas25_ECACC cell viability assay (AID 1918968; note: nearly all actives have a fitted effect of over 35% in size)
# In short: as §1
# [7] = Quantitative High-Throughput drug screen in 47 multiple myeloma cell lines against the NCATS MIPE library collection: KHM11_PLB cell viability assay (AID 1918962); note: nearly all actives have a fitted effect of over 35% in size
# In short: as §2
# [8] = Quantitative High-Throughput drug screen in 47 multiple myeloma cell lines against the NCATS MIPE library collection: KMS27_JCRB cell viability assay (AID 1918970); conditions: KMS27 myeloma cells, CellTiter-Glo ATP viability, 48 h; viability (% of DMSO): at 45.8 µM (top of the series); note: nearly all actives have a fitted effect of over 30% in size
# In short: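 Each line is seeded at 500 cells per well and treated with library compounds for 48 hours under 37 °C, 5% CO2. CellTiter-Glo is then added for 5 min at room temperature before median relative luminescence is recorded.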
# [9] = Quantitative High-Throughput drug screen in 47 multiple myeloma cell lines against the NCATS MIPE library collection: JJN3_DSMZ cell viability assay (AID 1918966; note: nearly all actives have a fitted effect of over 50% in size)
# In short: as §1
# Potency is the fitted concentration of half-maximal effect.
structure (smiles),measurement,setting,value
COc1ccc(-c2cc3nccn3c(Nc3ncccc3C(N)=O)n2)cc1OC,Potency,[1],0.166 µM (active)
same,Potency,[2],1.05 µM (active)
same,Potency,[3],0.372 µM (active)
same,Potency,[4],0.187 µM (active)
same,Potency,[5],5.9 µM (active)
same,Potency,[6],1.48 µM (active)
CC(=O)OCC(=O)[C@@]12OC(C)(C)O[C@H]1C[C@H]1[C@@H]3C[C@H](F)C4=CC(=O)C=C[C@]4(C)[C@@]3(F)[C@@H](O)C[C@@]12C,Potency,[7],inactive
same,Potency,[2],inactive
same,Potency,[3],inactive
same,Potency,[5],inactive
same,Potency,[8],inactive
N#CC1(c2cccc(C(=O)Nc3cc(Oc4ccc5nc(NC(=O)C6CC6)sc5n4)ccc3F)c2Cl)CC1,Potency,[1],0.187 µM (active)
same,Potency,[4],5.9 µM (active)
same,Potency,[5],13.2 µM (active)
c1cc(OCCN2CCCCC2)cc(-c2n[nH]c3ccc(-c4ncn[nH]4)cc23)c1,Potency,[7],14.8 µM (active)
same,Potency,[2],18.7 µM (active)
same,Potency,[4],6.62 µM (active)
same,Potency,[9],11.8 µM (active)
same,Potency,[6],14.8 µM (active)
same,Potency,[8],18.7 µM (active)
COC1CCC(C(=O)c2ccc3nc4c(cc3c2)CCCO4)CC1 (stereo not drawn),Potency,[7],9.35 µM (active)
same,Potency,[2],14.8 µM (active)
same,Potency,[4],13.2 µM (active)
same,Potency,[9],20.9 µM (active)
same,Potency,[6],18.7 µM (active)
same,Potency,[8],18.7 µM (active)
Clc1ccc(C2(c3ccc(-c4cn[nH]c4)cc3)CCNCC2)cc1,Potency,[1],6.62 µM (active)
same,Potency,[7],11.8 µM (active)
same,Potency,[2],26.4 µM (active)
same,Potency,[4],5.9 µM (active)
same,Potency,[9],20.9 µM (active)
same,Potency,[5],16.6 µM (active)
same,Potency,[6],3.72 µM (active)
O=C(O)CCNc1cc(N2CCc3ccccc3CC2)nc(-c2ccccn2)n1,Potency,[1],inactive
same,Potency,[4],16.6 µM (active)
same,Potency,[5],inactive
same,Potency,[6],16.6 µM (active)
CCOC(=O)N1CCN([N+]([O-])=NOc2cc(ON=[N+]([O-])N3CCN(C(=O)OCC)CC3)c([N+](=O)[O-])cc2[N+](=O)[O-])CC1,Potency,[7],6.62 µM (active)
same,Potency,[2],9.35 µM (active)
same,Potency,[3],inactive
same,Potency,[4],2.35 µM (active)
same,Potency,[9],2.96 µM (active)
same,Potency,[5],5.9 µM (active)
same,Potency,[6],2.64 µM (active)
Cc1nc2c([nH]1)CCN(C(=O)c1ccc(NC(=O)c3ccccc3-c3ccccc3)cc1)c1ccccc1-2,Potency,[3],inactive
same,Potency,[9],inactive
same,Potency,[5],inactive
same,Potency,[8],inactive
C=CC(=O)Nc1cccc(Sc2nc(Nc3ccc(N4CCN(C)CC4)cc3)ncc2Cl)c1,Potency,[9],37.2 µM (active)
c1ccc(CNc2nc(N3CCOc4ccccc43)nc3c2CCCC3)cc1,Potency,[9],inactive
same,Potency,[5],inactive
NCc1c[nH]c(=S)n1[C@H]1CCc2c(F)cc(F)cc2C1,Potency,[6],23.5 µM (active)
same,Potency,[8],11.8 µM (active)
CCOC(=O)[C@@H](N)CCC(=O)N[C@@H](CSCc1ccccc1)C(=O)N[C@@H](C(=O)OCC)c1ccccc1,Potency,[4],18.7 µM (active)
same,Potency,[9],26.4 µM (active)
same,Potency,[6],23.5 µM (active)
same,Potency,[8],23.5 µM (active)
CCC(=O)N1CCN(c2ccc(-n3c(=O)ccc4cnc5ccc(-c6cnc7ccccc7c6)cc5c43)cc2C(F)(F)F)CC1,Potency,[4],0.0148 µM (active)
same,Potency,[6],0.0332 µM (active)
O=c1[nH]c(=O)n([C@H]2C[C@@H](O)[C@@H](CO)O2)cc1C(F)(F)F,Potency,[4],1.87 µM (active)
same,Potency,[9],inactive
same,Potency,[5],5.26 µM (active)
same,Potency,[6],10.5 µM (active)
same,Potency,[8],7.43 µM (active)
COC(=O)[C@H](c1ccccc1Cl)N1CCc2sccc2C1,Potency,[9],20.9 µM (active)
C[C@H](c1ccc(F)cc1CCCC(=O)O)N(c1cc(F)ccc1F)S(=O)(=O)c1ccc(Cl)cc1,Potency,[2],26.4 µM (active)
same,Potency,[6],20.9 µM (active)
same,Potency,[8],inactive
Cc1cc(-c2ncc(CC(=O)Nc3ccc(-c4cnccn4)cn3)cc2C)ccn1,Potency,[4],10.5 µM (active)
same,Potency,[9],6.62 µM (active)
same,Potency,[6],10.5 µM (active)
CCCC1OC2C[C@@H]3[C@H]4CCC5=CC(=O)C=C[C@]5(C)[C@H]4C(O)C[C@]3(C)[C@]2(C(=O)CO)O1 (stereo partly drawn),Potency,[4],inactive
same,Potency,[5],inactive
same,Potency,[6],0.0132 µM (active)
same,Potency,[8],inactive
CN1CCc2c(n(Cc3ccc(C(=O)NO)cc3)c3ccccc23)C1,Potency,[4],4.69 µM (active)
same,Potency,[9],16.6 µM (active)
same,Potency,[6],16.6 µM (active)
same,Potency,[8],0.743 µM (active)
Cn1c(=O)c(Oc2ccc(F)cc2F)cc2cnc(NC3CCOCC3)nc21,Potency,[2],inactive
same,Potency,[5],inactive
same,Potency,[8],inactive
O=C1Nc2ccc(I)cc2C1=Cc1cc(Br)c(O)c(Br)c1,Potency,[4],2.96 µM (active)
same,Potency,[6],14.8 µM (active)
same,Potency,[8],10.5 µM (active)
CNC(=O)c1c(-c2ccc(F)cc2)oc2cc(N(CCO)S(C)(=O)=O)c(C3CC3)cc12,Potency,[6],20.9 µM (active)
Nc1ccc(-c2ccc3ncc4ccc(=O)n(-c5cccc(C(F)(F)F)c5)c4c3c2)cn1,Potency,[9],0.0235 µM (active)
same,Potency,[5],0.0469 µM (active)
CON(C)C(=O)N1N=C(c2cc(F)ccc2F)S[C@]1(CCCN)c1ccccc1,Potency,[4],inactive
same,Potency,[5],inactive
same,Potency,[8],0.001 µM (active)
Cc1cc2nc3c(=O)[nH]c(=O)nc-3n(CC(O)C(O)C(O)CO)c2cc1C (stereo not drawn),Potency,[4],inactive
same,Potency,[9],2.64 µM (active)
same,Potency,[5],inactive
same,Potency,[6],inactive
COc1nc(C)cnc1NS(=O)(=O)c1cccnc1-c1ccc(-c2nnco2)cc1,Potency,[3],inactive
same,Potency,[4],inactive
same,Potency,[9],1.87 µM (active)
same,Potency,[5],inactive
same,Potency,[8],inactive
CCC[C@@H](NC(=O)[C@@H]1[C@H]2CCC[C@@H]2CN1C(=O)[C@@H](NC(=O)[C@@H](NC(=O)c1cnccn1)C1CCCCC1)C(C)(C)C)C(=O)C(=O)NC1CC1,Potency,[5],18.7 µM (active)
same,Potency,[6],18.7 µM (active)
same,Potency,[8],inactive
